Assay results reported in PubChem BioAssay (NCI).
About 83,000 compounds went through this panel and 20% of them were active in at least one assay; those are over-represented in the sample as a whole.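 Single-dose data. Exposure time 48 hours. Values below 10 considered active.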 Active and inactive are the calls of the source.

What was measured:
Experiment in all cases: NCI-60 one-dose screen, 48 h (100 = growth as untreated, 0 = no growth, -100 = all killed)
Conditions in all cases: 10 µM unless noted
NCI-H23 lung = system: NCI-H23 lung
NCI-H226 lung = system: NCI-H226 lung
NCI-H322M lung = system: NCI-H322M lung
HOP-62 NSCLC = system: HOP-62 NSCLC
NCI-H460 lung = system: NCI-H460 lung
HOP-92 NSCLC = system: HOP-92 NSCLC
NCI-H522 lung = system: NCI-H522 lung
A549/ATCC NSCLC = system: A549/ATCC NSCLC
786-0 renal = system: 786-0 renal
COLO 205 colon = system: COLO 205 colon

Measured: growth

O=c1[nH]c(-c2ccccn2)nc2sc3c(c12)CCCCC3
inactive: NCI-H23 lung 56.9% | NCI-H226 lung 68.8% | NCI-H322M lung 48.5% | HOP-62 NSCLC 37.8% | NCI-H460 lung 18.8% | HOP-92 NSCLC 68.6% | NCI-H522 lung 20.8% | A549/ATCC NSCLC 31.7% | 786-0 renal 60.4% | COLO 205 colon 28%

COc1cc(C#N)cc(OC)c1OCCN(CCOc1c(OC)cc(C#N)cc1OC)S(=O)(=O)c1ccc(C)cc1
inactive: NCI-H23 lung 96% | NCI-H226 lung 104% | NCI-H322M lung 91.6% | HOP-62 NSCLC 100% | NCI-H460 lung 112% | HOP-92 NSCLC 88.5% | NCI-H522 lung 95.1% | A549/ATCC NSCLC 100% | 786-0 renal 92.7% | COLO 205 colon 113%

C=C(CN1CCN(c2cccc(C(F)(F)F)n2)CC1)c1ccc(C(=O)Nc2ccccc2N)cc1
active: NCI-H460 lung 7.02% | HOP-92 NSCLC -12.1% | NCI-H522 lung -45.3% | 786-0 renal 7.8% | COLO 205 colon 1.41%
inactive: NCI-H23 lung 35.5% | NCI-H226 lung 84.2% | NCI-H322M lung 45.8% | HOP-62 NSCLC 20.6% | A549/ATCC NSCLC 27.3%

OC(c1cccc(C(F)(F)F)c1)c1cnccc1NC1CCCCCC1 (stereo not given)
inactive: NCI-H23 lung 26.1% | NCI-H226 lung 62.4% | NCI-H322M lung 46.3% | HOP-62 NSCLC 74.4% | NCI-H522 lung 58.6% | A549/ATCC NSCLC 53.8% | 786-0 renal 56.2%
active: NCI-H460 lung -23.9% | HOP-92 NSCLC 5.31% | COLO 205 colon -76.3%

O=C1C=CC(Nc2ccccc2[N+](=O)[O-])C1Nc1ccccc1[N+](=O)[O-] (stereo not given)
active: NCI-H23 lung 6.85% | NCI-H226 lung -41.7% | HOP-92 NSCLC -56.5% | NCI-H522 lung -90.1% | 786-0 renal -76.7% | COLO 205 colon -79.2%
inactive: NCI-H322M lung 79.1% | HOP-62 NSCLC 90.9% | NCI-H460 lung 59% | A549/ATCC NSCLC 92.2%

CCC(=O)OCc1cccc(OC)c1
inactive: NCI-H23 lung 107% | NCI-H226 lung 97.9% | NCI-H322M lung 108% | HOP-62 NSCLC 87.9% | NCI-H460 lung 95.8% | HOP-92 NSCLC 76.4% | NCI-H522 lung 94.5% | A549/ATCC NSCLC 113% | 786-0 renal 102% | COLO 205 colon 111%

O=C1c2cc3c(cc2-c2c1c1cc(Cl)c(Cl)cc1c(=O)n2CCCn1ccnc1)OCO3
active: NCI-H23 lung -19.4% | NCI-H226 lung -3.81% | HOP-62 NSCLC -19.5% | NCI-H460 lung 6.51% | NCI-H522 lung 1.51% | A549/ATCC NSCLC 3.18% | 786-0 renal -3.17% | COLO 205 colon 6.24%
inactive: NCI-H322M lung 22.9% | HOP-92 NSCLC 29.5%

COc1ccc2nc3cc(Cl)ccc3c(N3CCN(c4ccnc(N5CCOCC5)n4)CC3)c2c1
inactive: NCI-H23 lung 46.1% | NCI-H226 lung 89.2% | NCI-H322M lung 94.4% | HOP-62 NSCLC 71.5% | NCI-H460 lung 76.5% | HOP-92 NSCLC 56.3% | A549/ATCC NSCLC 95.2% | 786-0 renal 92.8% | COLO 205 colon 31.1%
active: NCI-H522 lung -51.4%

O=C1c2cc3c(cc2-c2c1c1cc(F)c(F)cc1c(=O)n2C[C@H](O)CO)OCO3
active: NCI-H23 lung -30.4% | NCI-H226 lung -74.1% | NCI-H322M lung -3.54% | HOP-62 NSCLC -35.2% | NCI-H460 lung 1.39% | HOP-92 NSCLC 9.43% | NCI-H522 lung -3.34% | A549/ATCC NSCLC -57.8% | 786-0 renal -20.8% | COLO 205 colon -17.9%

O=C1CC(c2nc3ccccc3[nH]2)CN1C1CCCCC1 (stereo not given)
inactive: NCI-H23 lung 89.8% | NCI-H226 lung 95.4% | NCI-H322M lung 103% | HOP-62 NSCLC 94.9% | NCI-H460 lung 109% | HOP-92 NSCLC 91.3% | NCI-H522 lung 89.3% | A549/ATCC NSCLC 104% | 786-0 renal 110% | COLO 205 colon 102%

C#Cc1nc(Nc2cc(C)[nH]n2)c2ccccc2n1
active: NCI-H23 lung -19.4% | NCI-H226 lung -63.3% | NCI-H322M lung -18.2% | HOP-62 NSCLC -61.2% | NCI-H460 lung -36.7% | HOP-92 NSCLC -46.3% | NCI-H522 lung -72.7% | A549/ATCC NSCLC -35.7% | 786-0 renal -60.7% | COLO 205 colon -56.6%

O=C1C(=O)N(CCCCn2cc(CO)nn2)c2ccccc21
inactive: NCI-H23 lung 98.2% | NCI-H226 lung 97.4% | NCI-H322M lung 108% | HOP-62 NSCLC 96.3% | NCI-H460 lung 101% | HOP-92 NSCLC 106% | NCI-H522 lung 90.1% | A549/ATCC NSCLC 104% | 786-0 renal 99.9% | COLO 205 colon 111%

Cc1ccc(/C=C2\Oc3cc(OCC(=O)c4ccc(Cl)cc4)ccc3C2=O)cc1
inactive: NCI-H23 lung 90.1% | NCI-H226 lung 109% | NCI-H322M lung 103% | HOP-62 NSCLC 104% | NCI-H460 lung 120% | HOP-92 NSCLC 88.2% | NCI-H522 lung 103% | A549/ATCC NSCLC 90.1% | 786-0 renal 107% | COLO 205 colon 111%

c1ccc(Sc2ncnc3ccccc23)cc1
inactive: NCI-H23 lung 70.2% | NCI-H226 lung 82.2% | NCI-H322M lung 79.9% | HOP-62 NSCLC 99.4% | NCI-H460 lung 89.9% | HOP-92 NSCLC 48.9% | NCI-H522 lung 82.8% | A549/ATCC NSCLC 90.4% | 786-0 renal 87.6% | COLO 205 colon 108%

Nc1cc(-c2nc3sccn3c2-c2ccnc(NCCCNS(=O)(=O)c3ccc(F)cc3)n2)ccc1F
inactive: NCI-H23 lung 63.5% | NCI-H226 lung 50.7% | NCI-H322M lung 69.9% | HOP-62 NSCLC 78.1% | NCI-H460 lung 47.4% | HOP-92 NSCLC 96.9% | NCI-H522 lung 48% | A549/ATCC NSCLC 41.4% | 786-0 renal 61.3% | COLO 205 colon 32.4%

CCCCNc1ccc2c3c1cccc3c(=O)n1c3ccccc3nc21
inactive: NCI-H23 lung 60% | NCI-H226 lung 73.7% | NCI-H322M lung 93.5% | HOP-62 NSCLC 81.9% | NCI-H460 lung 48.3% | HOP-92 NSCLC 61.2% | NCI-H522 lung 71.9% | A549/ATCC NSCLC 76.6% | 786-0 renal 102% | COLO 205 colon 85.4%

CCOC(=O)c1c2c(n3ccc(NC(=O)CCN(CC)CC)cc13)C(=O)c1ncccc1C2=O
inactive: NCI-H226 lung 75.1% | NCI-H322M lung 73.4% | HOP-62 NSCLC 31.4% | HOP-92 NSCLC 82.1% | A549/ATCC NSCLC 36.2% | 786-0 renal 50.1% | COLO 205 colon 54.1%
active: NCI-H23 lung 0.0285% | NCI-H460 lung -20.4% | NCI-H522 lung 6.16%

c1ccc(CSc2ncnc3nc[nH]c23)nc1
inactive: NCI-H23 lung 99.1% | NCI-H226 lung 91.4% | NCI-H322M lung 103% | HOP-62 NSCLC 92.2% | NCI-H460 lung 104% | HOP-92 NSCLC 135% | NCI-H522 lung 82.7% | A549/ATCC NSCLC 106% | 786-0 renal 92.4% | COLO 205 colon 121%

O=[N+]([O-])c1cccc(C2CC(c3ccccc3)=Nc3ccccc3S2)c1 (stereo not given)
inactive: NCI-H23 lung 87.9% | NCI-H226 lung 96.6% | NCI-H322M lung 99.6% | HOP-62 NSCLC 98.5% | NCI-H460 lung 106% | HOP-92 NSCLC 91.1% | NCI-H522 lung 76.7% | A549/ATCC NSCLC 88.6% | 786-0 renal 97.1% | COLO 205 colon 98.9%

CC(C)(C)n1cc(-c2ccnc(NCCCNS(=O)(=O)c3cccc4ccccc34)c2)c(-c2cccc(O)c2)n1
active: NCI-H460 lung 2.1% | 786-0 renal -0.248% | COLO 205 colon -79.1%
inactive: NCI-H23 lung 42.1% | NCI-H226 lung 41% | NCI-H322M lung 43.4% | HOP-62 NSCLC 47.7% | HOP-92 NSCLC 37.7% | NCI-H522 lung 15.8% | A549/ATCC NSCLC 29.2%

C=C1CC[C@@H]2[C@](C)(COC(C)=O)[C@H](OC(C)=O)CC[C@@]2(C)[C@@H]1CC(NCc1ccc(F)cc1)C1=CCOC1=O (stereo not given in full)
inactive: NCI-H23 lung 57.9% | NCI-H226 lung 40.1% | NCI-H322M lung 72.5% | HOP-62 NSCLC 78.7% | NCI-H460 lung 55.2% | HOP-92 NSCLC 18.8% | NCI-H522 lung 20.9% | A549/ATCC NSCLC 57.9% | 786-0 renal 86.8% | COLO 205 colon 42.2%

Cn1c(=O)c2[nH]c(C(O)C(O)C(O)C(O)CO)nc2n(C)c1=O (stereo not given)
inactive: NCI-H23 lung 100% | NCI-H226 lung 95.1% | NCI-H322M lung 93.7% | HOP-62 NSCLC 96% | NCI-H460 lung 107% | HOP-92 NSCLC 109% | NCI-H522 lung 86.7% | A549/ATCC NSCLC 88.7% | 786-0 renal 107% | COLO 205 colon 103%

C/C(=C(/c1ccc(O)cc1)c1ccc(Cl)cc1)c1ccccc1
active: NCI-H23 lung -62.5% | NCI-H226 lung -80.4% | NCI-H322M lung -95% | HOP-62 NSCLC -90.8% | NCI-H460 lung -91.2% | HOP-92 NSCLC -96% | NCI-H522 lung -78% | A549/ATCC NSCLC -85.8% | 786-0 renal -89.3% | COLO 205 colon -82.8%

CN(C)CC(=O)Nc1ccc(Cn2nnc3c2C(=O)c2nnn(Cc4ccc(NC(=O)CN(C)C)cc4)c2C3=O)cc1
active: NCI-H23 lung -31.7% | NCI-H226 lung -56.2% | NCI-H322M lung -52.6% | HOP-62 NSCLC -67.4% | NCI-H460 lung -3.43% | HOP-92 NSCLC -53.8% | NCI-H522 lung -67% | A549/ATCC NSCLC -59.8% | 786-0 renal -76.4% | COLO 205 colon -80.4%

CCOC(=O)c1nc(Nc2cc(C)[nH]n2)c2ccccc2n1
inactive: NCI-H23 lung 95.1% | NCI-H226 lung 81% | NCI-H322M lung 90.7% | HOP-62 NSCLC 103% | NCI-H460 lung 79.7% | HOP-92 NSCLC 86.3% | NCI-H522 lung 92.2% | A549/ATCC NSCLC 96.5% | 786-0 renal 82.6% | COLO 205 colon 104%

C[C@@H]1CCC2=C(CCC[C@]2(C)C(=O)O)[C@@]1(C)CCc1ccoc1
inactive: NCI-H23 lung 99.4% | NCI-H226 lung 85.7% | NCI-H322M lung 93.4% | HOP-62 NSCLC 96.5% | NCI-H460 lung 96.9% | HOP-92 NSCLC 85.1% | NCI-H522 lung 77% | A549/ATCC NSCLC 75.8% | 786-0 renal 112% | COLO 205 colon 112%

C/C(Cc1ccc(Cl)cc1)=C(\c1ccc(OCCN2CCCCCC2)cc1)c1ccc(OC(=O)C2CCCCC2)cc1
active: COLO 205 colon -21.8%
inactive: NCI-H23 lung 74.8% | NCI-H226 lung 79.2% | NCI-H322M lung 70.5% | HOP-62 NSCLC 81.5% | NCI-H460 lung 34.7% | HOP-92 NSCLC 29.1% | NCI-H522 lung 64.8% | A549/ATCC NSCLC 66.5% | 786-0 renal 70%
